# Among all 310,000 compounds or so, about 14,000 (4.5%) showed an effect of 50% or more. The effect is printed as a negative number. What follows is part of a selection rich in strong results, with near analogues and random picks from the rest.
# Biological target: human ether-à-go-go-related gene (hERG) potassium channel (human, UniProt Q12809)
# Test: primary screen, population patch clamp on CHO cells stably expressing hERG; higher = less effect of the substance
# 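Further: peak tail current of the secondary pulse compared with the same well before compound.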
# Sequence of human ether-à-go-go-related gene (hERG) potassium channel (Q12809 whole entry, looked up): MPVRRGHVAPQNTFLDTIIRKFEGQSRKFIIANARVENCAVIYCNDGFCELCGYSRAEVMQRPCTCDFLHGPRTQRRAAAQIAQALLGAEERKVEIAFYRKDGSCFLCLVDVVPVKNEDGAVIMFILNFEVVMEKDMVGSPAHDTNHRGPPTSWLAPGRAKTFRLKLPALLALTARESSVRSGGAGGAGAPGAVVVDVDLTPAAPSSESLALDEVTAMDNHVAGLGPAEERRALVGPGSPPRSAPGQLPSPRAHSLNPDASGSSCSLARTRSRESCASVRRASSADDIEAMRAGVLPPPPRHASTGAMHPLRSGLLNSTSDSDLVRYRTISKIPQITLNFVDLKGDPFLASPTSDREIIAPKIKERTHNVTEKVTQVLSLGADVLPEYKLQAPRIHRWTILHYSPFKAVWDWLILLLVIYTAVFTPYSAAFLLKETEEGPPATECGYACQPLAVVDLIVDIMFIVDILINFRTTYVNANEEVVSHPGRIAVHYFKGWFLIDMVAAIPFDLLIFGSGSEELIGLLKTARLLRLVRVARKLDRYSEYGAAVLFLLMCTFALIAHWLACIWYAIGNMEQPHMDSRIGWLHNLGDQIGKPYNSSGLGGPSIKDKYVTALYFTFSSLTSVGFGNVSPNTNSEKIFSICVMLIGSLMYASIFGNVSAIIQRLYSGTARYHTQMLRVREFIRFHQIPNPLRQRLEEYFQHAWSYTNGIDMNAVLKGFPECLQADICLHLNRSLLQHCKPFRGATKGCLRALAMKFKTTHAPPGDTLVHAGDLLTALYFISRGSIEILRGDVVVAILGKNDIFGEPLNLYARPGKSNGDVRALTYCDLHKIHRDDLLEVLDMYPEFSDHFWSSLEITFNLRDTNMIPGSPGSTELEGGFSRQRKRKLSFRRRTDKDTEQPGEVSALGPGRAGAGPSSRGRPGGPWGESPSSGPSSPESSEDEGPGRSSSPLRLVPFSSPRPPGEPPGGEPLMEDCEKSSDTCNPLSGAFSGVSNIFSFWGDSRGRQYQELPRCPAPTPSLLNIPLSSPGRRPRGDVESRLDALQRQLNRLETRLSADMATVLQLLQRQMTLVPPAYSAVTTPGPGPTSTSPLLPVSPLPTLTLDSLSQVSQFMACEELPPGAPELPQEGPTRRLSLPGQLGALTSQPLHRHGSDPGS
row,SMILES,"hERG current change (%, negative = inhibition) at 10uM [%]"
1,CC(C)C[C@@H](CO)N(Cc1ccccc1)S(=O)(=O)N(Cc1ccccc1)[C@@H](CO)CC(C)C,7.47
2,O=C(CN1CCN(c2ccccn2)CC1)Nc1ccccc1Br,-31.6
3,CCCNC(=O)c1cc(Cl)c(NC(=O)C2=CSCCO2)cc1OC,16.5
4,Cc1ccccc1CSCc1ccc(C(=O)NCCCN2CCOCC2)o1,-47.6
5,COc1ccc(Cc2nnc(SCC(=O)N3CCCC3)o2)cc1,2.54
6,Cc1ccc(C(=O)N/C(=C\c2ccc(-c3ccccc3[N+](=O)[O-])o2)C(=O)NCCN(C)C)cc1,-55.4
7,O=C(C1CCCN(S(=O)(=O)c2ccc(Br)cc2)C1)N1CCN(Cc2ccccc2)CC1 (stereo not drawn),-55.1
8,Cc1cccc(C)c1NC(=O)CN1CCc2ccccc2C1,8.31
9,Cc1nnc(Nc2ccc3c(c2)OCO3)c2ccccc12,-7.51
10,CCc1cccc(C)c1NC(=O)CSc1nc2ccc(N3C(=O)c4ccccc4C3=O)cc2s1,4.44
11,O=C(COC(=O)CCC1CCCC1)Nc1ccc(Cl)cn1,15.2
12,CCOC(=O)C1=C(C)N(CC)C(=S)NC1c1ccc(Cl)cc1 (stereo not drawn),-9.13
13,CCc1c(C)nc2ncnn2c1N1CCN(S(=O)(=O)c2ccc(OC)cc2)CC1,-36
14,CC1(C)CC(=O)C=C(NCCN2CCN(C(=O)Nc3ccc(Cl)c(Cl)c3)CC2)C1,-24
15,O=S(=O)(c1ccc(Cl)cc1)N1CCN(C(=S)Nc2ccccc2F)CC1,2.92
16,CCOC(=O)C1=C(COC(=O)c2cccs2)NC(=O)NC1C (stereo not drawn),6.08
17,O=c1[nH]cnc2c1cnn2Cc1ccccc1Cl,11.7
18,O=C(NCCCN1CCOCC1)c1cc(S(=O)(=O)N2CCN(c3ccccc3)CC2)ccc1Cl,-76.6
19,O=C(c1ccc([N+](=O)[O-])cc1)N1CCCC1,4.5
20,COCCCNC(=O)Cn1nnc(-c2ccc(NC(=O)c3ccccc3F)cc2)n1,-2.44
21,Cc1cc(C(=O)OCC(=O)NCc2ccco2)c(C)n1-c1ccc(F)cc1,-28.3
22,CCCCOc1cc(C(=O)OCCN(CC)CC)ccc1N.Cl,-53.6
23,CCc1cc(=O)oc2cc(OCC(=O)NCCCN3CCOCC3)c(Cl)cc12,4.59
24,O=C(NNC(=O)c1cnccn1)c1ccc(Cl)cc1,10.1
25,O=C(O)c1cccnc1Nc1ccc(Cl)cc1,25
26,CCOc1ccc(S(=O)(=O)N2CCCC(C(=O)N3CCN(c4ccccc4)CC3)C2)cc1 (stereo not drawn),-56.3

# — PMC4336329 (PLoS ONE, 2015)
